{
  "source": "PubChem BioAssay (Tox21)",
  "note": "Active and inactive are the calls of the source. Calls come from the whole dose curve. % is set by controls: 0 for no effect and ±100 for the full control effect.",
  "data": [
    {"test": "qHTS assay to identify small molecule agonists of the sonic hedgehog signaling (Shh) pathway (AID 1259368);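 note: NIH/3T3-derived 3T3Gli1-Luc cells carrying a stable Gli1-driven firefly luciferase reporter; nearly all actives have a fitted effect of over 15% in size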", "conditions": "NIH/3T3 Gli1-Luc reporter, luciferase, 24 h, hits give high values; series mostly up to 92.4 µM; activity change: at the top concentration", "from_the_text": "National Center for Advancing Translational Sciences [NCATS]\nNIH Chemical Genomics Center [NCGC]\nU.S. Environmental Protection Agency [EPA]\nNational Institutes of Environmental Health Sciences [NIEHS]\nNational Toxicology Program [NTP]\nThe sonic hedgehog (Shh) pathway is essential for normal embryonic development. Dysregulation of the Shh pathway can cause severe developmental defects in organs. Therefore chemicals that interfere with the pathway are potential developmental toxicants. A cell line designated 3T3Gli1-Luc (DMB/OARSA/CFSAN/FDA, Laurel, MD), a NIH/3T3 derived clone containing stably integrated Gli1-Luc reporter is used to detect chemical interference of the Shh pathway, by changes in the expression of the firefly Luc gene under the control of the Gli1 transcriptional response element. This cell line was used to screen Tox21 libraries for identifying and prioritizing the potential developmental toxicants that interfere Shh pathway.\n3T3 Gli1-Luc cells were dispensed at 2,000 per well in 5uL of culture medium into white solid bottom 1536-well plates (Greiner Bio-One, Monroe, NC) using a Multidrop Combi (Thermo Scientific, Waltham, MA) dispenser. The assay plates were incubated at 37 C and 5% CO2 for 4hr, and then 23nL of compounds dissolved in DMSO and positive control were transferred using a Pintool station (Wako, San Diego, CA). The assay plates were incubated at 37C and 5% CO2 for 24hr. For luciferase read, 4uL of Amplite Luciferase reporter gene assay reagent (AAT Bioquest, Inc. Sunnyvale, CA) was added to each well of the assay plates using Flying Reagent Dispenser (FRD, Aurora Discovery, San Diego, CA) and incubated at room temperature for 30min. The luminescence signal was measured using a ViewLux plate reader (Perkin Elmer, Shelton, CT).", "values": [
      {"smiles": "CC(C)CCO", "activity change": "0.0178% (inactive)"},
      {"smiles": "CCCCOC(=O)C(=O)OCCCC", "activity change": "0.568% (inactive)"},
      {"smiles": "Cc1ccc(C(=O)C(=O)O)cc1C", "activity change": "1.13% [at 42.5 µM] (inactive)"},
      {"smiles": "CCOC(=O)CC(CC(=O)OCC)(OC(C)=O)C(=O)OCC", "activity change": "2.96% (inactive)"},
      {"smiles": "CNC(=O)C(c1ccccc1)c1ccccc1", "activity change": "0.254% (inactive)"},
      {"smiles": "CC(=O)OCCCc1ccccc1", "activity change": "-0.0237% (inactive)"},
      {"smiles": "Cc1ncc([N+](=O)[O-])n1CC(O)CCl", "note": "(stereo not given)", "activity change": "-0.0918% [at 42.5 µM] (inactive)"},
      {"smiles": "O=S(=O)(O)CCO", "activity change": "0.412% (inactive)"},
      {"smiles": "COCC(=O)Nc1c(I)c(C(=O)NCC(O)CO)c(I)c(C(=O)N(C)CC(O)CO)c1I", "note": "(stereo not given)", "activity change": "-1.3% [at 42.5 µM] (inactive)"},
      {"smiles": "CN(C)CCCNCCC#N", "activity change": "0.424% (inactive)"},
      {"smiles": "CO[Si](CCCS)(OC)OC", "activity change": "-0.687% (inactive)"},
      {"smiles": "CCCCOC(=O)[C@@H](C)Oc1ccc(Oc2ccc(C(F)(F)F)cn2)cc1", "activity change": "0.528% (inactive)"},
      {"smiles": "O=C(O)c1c(Cl)ccc(Cl)c1Cl", "activity change": "-0.453% (inactive)"},
      {"smiles": "Cc1ccccc1C(=O)N1CC/C(=N\\OS(=O)(=O)O)c2ccc(Cl)cc21", "activity change": "0.171% [at 42.5 µM] (inactive)"},
      {"smiles": "CC(C)COC(=O)CCCCC(=O)OCC(C)C", "activity change": "0.308% (inactive)"},
      {"smiles": "Cc1cc(C)cc([N+](=O)[O-])c1", "activity change": "-0.821% (inactive)"},
      {"smiles": "CCCCCCCC/C=C\\CCCCCCCC(=O)OC[C@@H](O)[C@H]1OC[C@H](O)[C@H]1O", "activity change": "1.13% (inactive)"},
      {"smiles": "F[Si-2](F)(F)(F)(F)F", "activity change": "1.04% (inactive)"},
      {"smiles": "O=C(O)c1ccc(OCCN2CCCCC2)cc1", "activity change": "-0.431% [at 42.5 µM] (inactive)"},
      {"smiles": "CC(=O)OC[C@H]1O[C@@H](OC(C)=O)[C@H](OC(C)=O)[C@@H]1OC(C)=O", "activity change": "-0.068% [at 42.5 µM] (inactive)"},
      {"smiles": "C/C=C(\\C)C(=O)OCC/C=C\\CC", "activity change": "0.275% (inactive)"},
      {"smiles": "CC(C)(C)NCCO", "activity change": "-1.99% (inactive)"},
      {"smiles": "O=P(O)(O)OCC(O)CO", "note": "(stereo not given)", "activity change": "0.0291% [at 42.5 µM] (inactive)"},
      {"smiles": "CCNC(=O)/C=C/c1cccc(Br)c1", "activity change": "2.08% [at 42.5 µM] (inactive)"},
      {"smiles": "NC(Cc1c[nH]c2ccccc12)C(=O)O", "note": "(stereo not given)", "activity change": "-1.27% [at 42.5 µM] (inactive)"},
      {"smiles": "O=S1(=O)CCCC1", "activity change": "0.713% (inactive)"},
      {"smiles": "Cc1cccc(Nc2ccncc2S(=O)(=O)NC(=O)NC(C)C)c1", "activity change": "0.268% [at 42.5 µM] (inactive)"},
      {"smiles": "COc1cccc2sc(N)nc12", "activity change": "1.02% (inactive)"},
      {"smiles": "Cc1ccc(S(=O)(=O)NC(=O)NC2CCCCCCC2)cc1", "activity change": "-0.0516% [at 42.5 µM] (inactive)"},
      {"smiles": "C[C@@H]1C[C@H]2[C@@H]3C[C@H](F)C4=CC(=O)C=C[C@]4(C)[C@@]3(F)[C@@H](O)C[C@]2(C)[C@@]1(O)C(=O)CO", "activity change": "-0.471% [at 42.5 µM] (inactive)"},
      {"smiles": "CC(C)=CC(C)(C)C", "activity change": "-1.56% (inactive)"},
      {"smiles": "CCCOCCOCCOCCO", "activity change": "-0.304% (inactive)"},
      {"smiles": "CCCCC(CC)C(=O)OC(C)C", "note": "(stereo not given)", "activity change": "0.153% (inactive)"},
      {"smiles": "CCCCCN(CCCOC)C(=O)C(CCC(=O)O)NC(=O)c1ccc(Cl)c(Cl)c1", "note": "(stereo not given)", "activity change": "0.286% [at 42.5 µM] (inactive)"},
      {"smiles": "O=[Si]=O", "activity change": "0.0136% (inactive)"},
      {"smiles": "CC(C)CCC(=O)CCC(C)C", "activity change": "0.41% (inactive)"},
      {"smiles": "Cc1ccc2c(c1)c1c3n2CCNC3CCC1", "note": "(stereo not given)", "activity change": "-0.999% [at 42.5 µM] (inactive)"},
      {"smiles": "CC(=O)OC(C(=O)c1ccccc1)c1ccccc1", "note": "(stereo not given)", "activity change": "-0.263% (inactive)"},
      {"smiles": "CC(=O)N(CC(O)CO)c1c(I)c(C(=O)NCC(O)CO)c(I)c(C(=O)NCC(O)CO)c1I", "note": "(stereo not given)", "activity change": "-0.194% [at 42.5 µM] (inactive)"},
      {"smiles": "O=C(Nc1cccc(C2=NCCN2)c1)Nc1cccc(C2=NCCN2)c1", "activity change": "1.95% [at 18.9 µM] (inactive)"}
    ]}
  ]
}
